# FBPA coupling cs = qHTS Assay for Inhibitors of Fructose-1,6-bisphosphate Aldolase from Giardia Lamblia: Coupling assay counterscreen; coupling enzyme system counterscreen, AmpLite Red fluorescence; activity change, negative = inhibition, % at 58.2 µM, hits read low; 290,000 tested, 0.67% active; AID 2472, 2010; in the data active means activity change below about -30%
#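 Compounds tested against the coupling enzymes alone at 57.5 uM final; readout was AmpLite Red fluorescence (525/598 nm) after 20 min at RT.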
# TrxR1 substrate = qHTS Assay for Substrates of Mammalian Selenoprotein Thioredoxin Reductase 1 (TrxR1): qHTS; Thioredoxin reductase 1, cytoplasmic (Rattus norvegicus), O89049; purified TrxR1 substrate turnover, NADPH consumption readout; Potency, µM (top dose mostly 114 µM); 390,000 tested, 0.01% active; AID 588456, 2011; further: nearly all actives have a fitted effect of over 50% in size
#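 Rat TrxR1, dispensed at 90 nM, was prereduced with 400 uM NADPH (final) for 5 min at ~22 deg C, then incubated with compound 15 min before 400 uM selenite. A first-read NADPH fluorescence drop versus no-compound background flagged substrates.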
# TrxR1 inh = qHTS Assay for Inhibitors of Mammalian Selenoprotein Thioredoxin Reductase 1 (TrxR1): qHTS; Potency, µM (series often up to 114 µM), actives largely listed as inhibitors; Thioredoxin reductase 1, cytoplasmic (Rattus norvegicus), O89049; recombinant rTrxR1, NADPH fluorescence consumption, selenite substrate; 390,000 tested, 1% active; further: nearly all actives have a fitted effect of over 65% in size
#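 Rat TrxR1 (90 nM in the dispensed reagent) was pre-reduced with 400 uM NADPH for 5 min at room temperature, then incubated with compound for 15 min. After 400 uM selenite was added, NADPH fluorescence (Ex 340/Em 450 nm) was followed for 8 min.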
# GALK inh = qHTS Assay for Inhibitors of Human Galactokinase (GALK); AID 1868, 2009; Potency, µM (highest dose often 57.5 µM), hits mostly inhibitors; 270,000 tested, 0.007% active; P51570; Purified GALK, Kinase-Glo residual ATP luminescence
# Target sequence (P51570 whole entry, looked up): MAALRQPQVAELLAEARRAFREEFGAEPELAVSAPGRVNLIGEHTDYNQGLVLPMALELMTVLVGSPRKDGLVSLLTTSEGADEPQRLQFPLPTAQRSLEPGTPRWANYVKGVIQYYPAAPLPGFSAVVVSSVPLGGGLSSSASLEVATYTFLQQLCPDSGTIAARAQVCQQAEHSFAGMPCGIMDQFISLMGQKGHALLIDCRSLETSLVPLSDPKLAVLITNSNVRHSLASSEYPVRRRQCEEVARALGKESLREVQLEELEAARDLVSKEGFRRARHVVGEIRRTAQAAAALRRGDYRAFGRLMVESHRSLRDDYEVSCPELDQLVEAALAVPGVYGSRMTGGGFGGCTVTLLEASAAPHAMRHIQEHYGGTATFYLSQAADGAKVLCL
#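 The enzyme phosphorylates galactose (100 uM) using ATP (35 uM); inhibition is detected as higher residual ATP, quantified by bioluminescence after 1 h reaction at room temperature, pH 8.0.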
# RORgamma inh = qHTS for inhibitors of ROR gamma transcriptional activity; Nuclear receptor ROR-gamma (Mus musculus), P51450; 310,000 tested, 5.4% active; Potency, µM (highest dose often 53.6 µM), usual class: inhibitors; Drosophila S2 Gal4-RORgamma UAS-luciferase reporter, 20 h; further: nearly all actives have a fitted effect of over 60% in size
#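 Stably transfected Drosophila Schneider cells are the test system, with ROR gamma fused to Gal4 and luciferase under UAS control; luminescence is read after 20 hr of 700 uM copper sulfate induction at ambient temperature.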
# VP16 counter = VP16 counterscreen qHTS for inhibitors of ROR gamma transcriptional activity; Potency, µM (highest dose often 53.6 µM), usual class: inhibitors; Drosophila S2 Gal4-VP16 UAS-luciferase, luminescence, 20 h; 310,000 tested, 3.5% active; AID 2546, 2010;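 further: Gal4-VP16 expression switched on by copper sulfate through the metallothionein promoter; nearly all actives have a fitted effect of over 50% in size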
# Hits are given with their value; n = inactive; u = inconclusive; x = not tested or not shown; [ ] = dose if it differs, or a comment. A selection: hits, their analogues and other compounds. The true share with any hit is near 5.9%. Unless noted, the call rests on the fitted dose curve; in most records, active means well fitted curve in the direction sought with a large enough effect; inconclusive means small, poorly fitted or top-dose-only effect, or another doubt; inactive means no such curve, though single readings can be large; an effect the other way counts as inactive or inconclusive.
SMILES,FBPA coupling cs,TrxR1 substrate,TrxR1 inh,GALK inh,RORgamma inh,VP16 counter
Cc1cc(S(=O)(=O)NCc2ccco2)c(C)cc1Cl,x,n,71µM,n,n,n
O=C(Nc1ccc(Br)cc1)c1ccc(F)c(S(=O)(=O)NCc2cccs2)c1,n,n,n,n,u,10µM
Cc1cc(C)c(S(=O)(=O)N2CCCCC2CCNC(=O)C(=O)NCc2ccccn2)c(C)c1 (stereo not given),x,n,n,x,x,x
CC(C)OC(=O)c1ccc(NC(=S)NC(=O)c2cncc(Br)c2)cc1,n,n,n,n,2.2µM,2.8µM
CCc1cc2c(NC(C(=O)O)C(C)C)ncnc2s1 (stereo not given),n,n,n,n,n,n
CCOC(=O)/C=C/C(=O)OCC(=O)Nc1ccc(OC)c(Cl)c1,n,n,16µM,n,n[10 µM],n
O=C(O)CCCN1C(=O)/C(=C\c2ccc(-c3nc4ccccc4s3)o2)SC1=S,n,n,50µM,n,n,n
O=C(COC(=O)c1ccc([N+](=O)[O-])s1)NCc1ccccc1,n,n,n,n,11µM,n
COc1cccc(NC(=O)CN(C)C(C)C(=O)N2CCCCC2)c1 (stereo not given),x,n[2.29 µM],n[2.29 µM],x,x,x
CC1=CC(C)(C)NC(=S)N1c1cccc(Cl)c1,x,n,n[2.29 µM],x,x,x
COc1ccc(N/N=C(/C#N)S(=O)(=O)c2nsc(C)c2C#N)cc1,n,n,u,u,u,n
O=C(NCC(c1ccc2c(c1)OCO2)N1CCOCC1)C(=O)Nc1ccc(F)cc1F (stereo not given),x,n,n,x,x,x
COc1ccc(CC(=O)N/N=C/C=C/c2cccc([N+](=O)[O-])c2)cc1OC,n,n,n,n,n,n
Cc1cc(/C=N/NC(=O)C(O)(c2ccccc2)c2ccccc2)c(C)n1-c1ccccc1,n,n,n,n,11µM,u
Cc1ccc2nc(N3C(=O)CNC3=S)sc2c1,n,n,n,x,1µM,3.5µM
NNC(=O)c1cc(-c2ccc(O)cc2)nc2ccc(Br)cc12,n,n,n,x,13µM,u
O=C1CC(N2CCCCCC2)C(=O)N1c1ccc2c(c1)OCO2 (stereo not given),n,n,u,n,10µM,u
O=C(Nc1nnc(-c2ccncc2)o1)c1ccc2ccccc2c1,n,n,n,n,1.1µM,0.56µM
C[C@@H](CO)NC(=O)c1ccc2c3n(nc2c1)-c1ccccc1CO3,n,n,n,n,6.3µM,u
C(=C\c1ccccc1)/C=N/Nc1nncc(-c2ccccc2)n1,n,x,x,n,2.2µM,3.2µM
O=C(Nc1ccc(Cl)cc1)Nc1ccon1,x,n,n,n,n,n
CCCCC(=O)NC(=S)Nc1ccc(S(=O)(=O)N2CCCC2)cc1,n,n,u,n,13µM,n
CC1(C)Cc2c(C#N)c(NC3CCCCC3)nc(-c3ccco3)c2CO1,-30.4,x,x,n,n,n
CCOC(=O)C1(Cc2ccc(Cl)cc2)CCN(CCCn2cccn2)CC1,n,n,n,n,n,n
Cc1ccc2cc(CCNC(=O)C3CCCC3)c(=O)[nH]c2c1,n,n,n,n,n,n
SMILES,FBPA coupling cs,TrxR1 substrate,TrxR1 inh,GALK inh,RORgamma inh,VP16 counter
O=C(Nc1ccc(S(=O)(=O)Nc2nccs2)cc1)c1cccc(N2C(=O)c3ccccc3C2=O)c1,n,n,n,n,n,n
O=C(N/N=C/c1cn[nH]c1-c1ccccc1)c1ccco1,n,n,n,n,n,n[10 µM]
Cc1ccccc1OCC1Cn2c(nc3c2c(=O)n(C)c(=O)n3C)O1 (stereo not given),n,n,n,n,u,n
O=C(CN1C(=O)C2CC=CCC2C1=O)Nc1ccc(S(=O)(=O)Nc2nccs2)cc1 (stereo not given),n,n,n,n,n,n
CC(C)(Sc1cc(C(C)(C)C)c(O)c(C(C)(C)C)c1)Sc1cc(C(C)(C)C)c(O)c(C(C)(C)C)c1,n,n,n,n,n,n
COc1ccc(NC(=O)C2CCCN(S(=O)(=O)c3c(C)n[nH]c3C)C2)c(OC)c1 (stereo not given),n,n,n,n,n,n
NNc1nc2sc3c(c2c(=O)[nH]1)CCc1ccccc1-3,n,n,n,n,15.8µM,17.8µM
[O-]/C(=C(\C(=S)Nc1ccc(Cl)cc1)[n+]1ccccc1)c1ccc(OC(F)F)cc1,n,n,n,n,5µM,n
Cc1ccc(C(=O)NNC(=S)Nc2cccc3ccccc23)s1,n,n,u,n,0.79µM,n
COc1ccc(Cn2c(C(=O)O)c(CNCc3ccc(C)o3)c3ccc(OC)cc32)cc1,x,n,n,x,x,x
COc1cccc(C(=O)Nc2ccc(NC(=O)C(C)C)nc2)c1,n,n,n,n,n,n
COCCNC(=S)N/N=C(\C)c1ccccc1O,n,n,u,n,0.2µM,0.45µM
Cc1ccc2nc3c(nc2c1C)CCCC3,n,n,n,n,n,n
Cc1cc(O)c(Sc2ncn[nH]2)cc1NS(=O)(=O)c1ccc(Cl)cc1,x,n,n,x,x,x
Cc1snc(S(=O)(=O)/C(C#N)=N/Nc2cccc(C(F)(F)F)c2)c1C#N,n,n,n,28µM,n,n
Cc1ccc2nc(-c3ccccn3)[nH]c2c1,n,n,n,n,3.98µM,6.31µM
COC(=O)c1ccc(C2Nc3ccc(/C(C)=N/NC(=O)C(OC)c4ccccc4)cc3C3C=CCC32)cc1 (stereo not given),x,n,22.4µM,n,n,n
Cc1ccccc1-c1ccc2ncnc(-n3ccnc3)c2c1,n,x,x,x,11µM,13µM
CC(C)N1CCc2c(sc(NC(=O)CCS(=O)(=O)c3ccccc3)c2C#N)C1,n,n,10µM,n,n,n
Cc1ccc(C)n1-n1c(C)nc2sc(-c3ccccc3)cc2c1=O,n,n,n,n,n[0.365 µM],x
COc1cccc(/C=N/Nc2ncnc3c2[nH]c2ccc(C)cc23)c1OC,n,n,n,n,6.3µM,u
COC(=O)c1sccc1NC(=O)CSCCc1ccncc1,n,n,n,n,n,n
O=c1c2ccccc2[nH]c(=S)n1CCCN1CCN(c2ccccc2F)CC1,n,n,n,n,3.5µM,8.9µM
COc1cc(SC)ccc1C(=O)Nc1ccc(OCC(=O)N2CCOCC2)cc1,n,n,n,n,10µM,11µM
CN1CCN(c2ccc(-c3cccc(NC(=O)COc4ccccc4)c3)nn2)CC1,x,n,n,x,x,x
COc1cc(C(=O)NC(=S)NNC(=O)[C@H]2C[C@@H]2c2ccccc2)cc(OC)c1OC,n,n,n,n,11µM,n
CCOC(=O)c1c(NC(=O)COC)sc(C)c1C,n,n,n,n,n,n
Oc1ccc(C=NNc2ccccn2)c(O)c1,x,n,n,x,x,x
CC1(C)CC2CC(C)(CN2S(=O)(=O)c2cccc(C(=O)O)c2)C1 (stereo not given),x,n,n,x,x,x
